# Where “and” joins values, the source holds several entries; their conditions need not be identical. Equal entries are not always repeated. Records with an inconclusive call do not appear. A call without a number means that no potency is given here. More than one record can exist for a structure, and the calls need not agree. Calls of active or inactive are those of the source. Unless noted, calls come from the whole dose curve; as a rule, active = well fitted curve in the direction sought with a large enough effect; inconclusive = small, poorly fitted or top-dose-only effect, or another doubt; inactive = no such curve, though single readings can be large; an effect the other way counts as inactive or inconclusive.
# Assays:
# [1] = biological target: Cytochrome P450 1A2 (Homo sapiens) (UniProt P05177); experiment: p450-cyp1a2 (AID 410; calls by dose curve; note: potency is the fitted concentration of half-maximal effect)
# Chain of Cytochrome P450 1A2 (Homo sapiens) (P05177 whole entry, looked up): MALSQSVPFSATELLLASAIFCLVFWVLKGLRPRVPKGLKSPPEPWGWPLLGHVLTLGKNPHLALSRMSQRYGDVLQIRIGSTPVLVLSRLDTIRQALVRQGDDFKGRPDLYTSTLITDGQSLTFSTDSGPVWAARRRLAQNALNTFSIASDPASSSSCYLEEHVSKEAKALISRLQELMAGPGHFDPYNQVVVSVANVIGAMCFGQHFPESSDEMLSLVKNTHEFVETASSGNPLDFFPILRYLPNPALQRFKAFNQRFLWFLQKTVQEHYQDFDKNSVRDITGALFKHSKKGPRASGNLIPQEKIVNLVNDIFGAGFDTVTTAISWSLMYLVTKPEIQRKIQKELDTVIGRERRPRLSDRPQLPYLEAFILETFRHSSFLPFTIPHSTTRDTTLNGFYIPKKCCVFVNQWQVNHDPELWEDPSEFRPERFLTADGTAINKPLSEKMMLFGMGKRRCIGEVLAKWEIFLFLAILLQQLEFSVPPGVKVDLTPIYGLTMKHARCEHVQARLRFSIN
# Method in brief: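 Human CYP1A2 (20nM) demethylated Luciferin-ME at its Km (100uM) in 100mM KPO4. After 10 min compound preincubation, NADPH regeneration ran the reaction 60 min at room temperature. Luciferin was read by luminescence, normalized to 57 uM furafylline.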
# [2] = NFAT Signaling Pathway (AID 444; active = well fitted curve in either direction with a large enough effect, not every such curve was filed as active;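 note: carbachol stimulus at about its EC50 of 1 µM final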); details: Jurkat NFAT-bla M1, carbachol, beta-lactamase ratio, 5 h; at 17.2 µM (top of the series) unless noted
# Method in brief: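 Read-out: CCF4 FRET ratio (460 nm/530 nm) after 1 h RT dye loading, used for %activity and AC50 from titration series. Cells: Jurkat NFAT-β-lactamase/M1 line, treated with compound plus 1 uM carbachol for 5 h, 37 °C.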
# [3] = biological target: Glucocorticoid receptor (Homo sapiens) (UniProt P04150); experiment: GR-GFP Redistribution (AID 450;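 active = compounds whose dose series gives a full or clear partial fitted curve of increased nuclear translocation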; note: potency is the fitted concentration of half-maximal effect)
# Chain of Glucocorticoid receptor (Homo sapiens) (P04150 whole entry, looked up, the tested form may be a part): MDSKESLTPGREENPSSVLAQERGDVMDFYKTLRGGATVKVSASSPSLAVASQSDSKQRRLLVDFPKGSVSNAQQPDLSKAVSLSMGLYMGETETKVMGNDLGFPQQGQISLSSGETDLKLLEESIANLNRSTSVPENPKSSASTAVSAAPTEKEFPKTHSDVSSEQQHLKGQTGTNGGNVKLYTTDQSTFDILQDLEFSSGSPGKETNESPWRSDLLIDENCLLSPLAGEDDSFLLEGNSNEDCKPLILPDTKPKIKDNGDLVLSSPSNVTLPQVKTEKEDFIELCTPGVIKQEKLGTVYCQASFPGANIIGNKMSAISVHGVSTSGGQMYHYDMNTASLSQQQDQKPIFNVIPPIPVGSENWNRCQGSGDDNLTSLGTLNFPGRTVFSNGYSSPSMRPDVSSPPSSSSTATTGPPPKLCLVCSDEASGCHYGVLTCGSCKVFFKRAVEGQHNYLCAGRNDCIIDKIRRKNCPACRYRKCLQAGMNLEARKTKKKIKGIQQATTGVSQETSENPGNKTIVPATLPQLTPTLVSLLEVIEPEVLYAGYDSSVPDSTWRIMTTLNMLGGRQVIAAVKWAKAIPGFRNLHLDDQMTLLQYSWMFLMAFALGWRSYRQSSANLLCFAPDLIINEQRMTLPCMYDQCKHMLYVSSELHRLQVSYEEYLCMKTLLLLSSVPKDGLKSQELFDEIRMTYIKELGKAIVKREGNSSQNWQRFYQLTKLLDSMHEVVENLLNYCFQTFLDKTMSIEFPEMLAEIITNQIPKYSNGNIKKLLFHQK
# [4] = biological target: Glucocorticoid receptor (Homo sapiens) (UniProt P04150); experiment: GR-EFC Redistribution (AID 451; calls by dose curve; note: potency is the fitted concentration of half-maximal effect); details: CHO-K1 GR-EFC translocation, beta-gal luminescence, 2 h
# Method in brief: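 Translocation of GR-ED fusion to nuclear EA restores b-gal, read by luminescence after 1 h room-temperature detection. Engineered CHO-K1 biosensor cells, 1,000/well, exposed 2 h at 37 C to titrations up to 46 uM final.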
# [5] = biological target: Mitogen-activated protein kinase 10 (Mus musculus) (UniProt Q61831); experiment: JNK3 AlphaScreen Assay (AID 530; active = well fitted curve in either direction with a large enough effect, not every such curve was filed as active;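 note: kinase came from lysate of stimulated human HepG2 cells; signal reports phosphorylation of biotinylated GST-cJun 1-79 at Ser73 with 10 µM ATP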)
# Method in brief: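 Room-temperature AlphaScreen kinase assay; pre-activated HepG2 lysate as JNK3 source, biotin-GST-cJun(1-79) substrate, 10 uM ATP, compound 15 min preincubation.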
# [6] = biological target: 3',5'-cyclic-AMP phosphodiesterase 4B (Homo sapiens) (UniProt Q07343); experiment: qHTS Assay for Inhibitors of PDE-IV (AID 607; active = well fitted activation curve with a large enough effect in the main read-out, with a control signal flat, not every such curve was filed as active)
# Chain of 3',5'-cyclic-AMP phosphodiesterase 4B (Homo sapiens) (Q07343 whole entry, looked up): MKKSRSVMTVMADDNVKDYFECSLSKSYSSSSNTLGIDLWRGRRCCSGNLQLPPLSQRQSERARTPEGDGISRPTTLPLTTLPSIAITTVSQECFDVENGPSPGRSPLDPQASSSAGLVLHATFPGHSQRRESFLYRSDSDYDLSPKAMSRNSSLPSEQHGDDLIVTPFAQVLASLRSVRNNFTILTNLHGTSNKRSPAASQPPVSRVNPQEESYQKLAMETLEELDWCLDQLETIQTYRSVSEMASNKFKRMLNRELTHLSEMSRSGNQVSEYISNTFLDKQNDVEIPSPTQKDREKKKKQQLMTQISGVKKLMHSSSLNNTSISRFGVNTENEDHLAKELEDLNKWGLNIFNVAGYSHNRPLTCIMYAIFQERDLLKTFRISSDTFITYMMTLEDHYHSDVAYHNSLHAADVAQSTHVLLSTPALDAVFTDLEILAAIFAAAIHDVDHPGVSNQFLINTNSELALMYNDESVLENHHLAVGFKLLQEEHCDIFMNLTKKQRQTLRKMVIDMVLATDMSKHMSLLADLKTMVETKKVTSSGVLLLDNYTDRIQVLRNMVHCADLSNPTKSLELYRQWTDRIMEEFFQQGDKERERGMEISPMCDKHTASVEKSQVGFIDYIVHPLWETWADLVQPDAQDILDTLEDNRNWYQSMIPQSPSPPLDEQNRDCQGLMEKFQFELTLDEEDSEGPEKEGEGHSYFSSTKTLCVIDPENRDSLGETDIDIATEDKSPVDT
# Method in brief: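 Live HEK293 cells with a modified cyclic nucleotide-gated (CNG) channel report intracellular cAMP via membrane-potential dye fluorescence (ex 535/em 590 nm). Endogenous PDE-IV was targeted. Compounds were tested at up to 22.9 uM final; RO 20-1724 100 uM served as control.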
# [7] = biological target: Guanine nucleotide-binding protein G(i) subunit alpha-1 (Homo sapiens) (UniProt P63096); experiment: qHTS Assay for Inhibitors of RGS12 GoLoco Motif Activity (Green Fluorophore) (AID 879);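 note: negative values mean loss of peptide binding seen as reduced polarization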
# Method in brief: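 Fluorescence polarization assay: 50 nM Gαi1 with 10 nM FITC-labeled RGS12 GoLoco peptide in 10 mM Tris pH 7.5, 150 mM NaCl, 0.1 mM GDP, 0.05% NP40, 10 min at room temperature with compound.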
# [8] = biological target: Cytochrome P450 3A4 (Homo sapiens) (UniProt P08684); experiment: qHTS Assay for Activators of Cytochrome P450 3A4 (AID 885); note: nearly all actives have a fitted effect of over 65% in size
# Chain of Cytochrome P450 3A4 (Homo sapiens) (P08684 whole entry, looked up): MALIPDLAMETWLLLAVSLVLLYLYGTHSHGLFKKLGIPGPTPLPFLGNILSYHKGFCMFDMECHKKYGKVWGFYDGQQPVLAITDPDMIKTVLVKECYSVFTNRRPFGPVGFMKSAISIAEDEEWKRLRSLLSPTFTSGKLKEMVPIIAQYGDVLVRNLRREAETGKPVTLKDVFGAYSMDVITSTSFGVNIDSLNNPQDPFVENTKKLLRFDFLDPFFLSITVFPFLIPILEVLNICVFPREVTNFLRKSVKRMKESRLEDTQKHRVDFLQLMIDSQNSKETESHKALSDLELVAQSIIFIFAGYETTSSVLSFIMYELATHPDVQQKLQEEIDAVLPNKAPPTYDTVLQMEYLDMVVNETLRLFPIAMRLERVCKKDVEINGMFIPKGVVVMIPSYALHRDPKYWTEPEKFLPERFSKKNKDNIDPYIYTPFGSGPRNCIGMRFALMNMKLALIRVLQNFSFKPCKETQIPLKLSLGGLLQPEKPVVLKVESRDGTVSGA
# Method in brief: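 Quantitative HTS format: compounds preincubated with 20nM human CYP3A4 and Luciferin-PPXE substrate at KM, reaction started by NADPH regeneration, stopped after 60 min, luciferase luminescence read 20 min later.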
# [9] = biological target: Cytochrome P450 2D6 (Homo sapiens) (UniProt P10635); experiment: qHTS Assay for Inhibitors and Substrates of Cytochrome P450 2D6 (AID 891);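 note: luciferin methyl ether substrate demethylated by CYP2D6 with NADPH regeneration; nearly all actives have a fitted effect of over 60% in size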
# Method in brief: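 Human CYP2D6 (5 nM) with 30 uM Luciferin-ME EGE (at Km) in 100 mM KPO4, compound preincubated 10 min, then NADPH regeneration system for 60 min at room temperature. Luciferin read by luminescence; normalized to 1.43 uM quinidine.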
# [10] = qHTS Assay for Identification of Small Molecule Antagonists for Thrombopoietin (TPO) Signaling Pathway (AID 918); details: TPO-dependent cell signaling reporter, antagonist mode; note: potency is the fitted concentration of half-maximal effect; nearly all actives have a fitted effect of over 60% in size
# Method in brief: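 Murine Ba/F3 cells stably expressing human TPO receptor and a Glycoprotein IIb promoter–luciferase reporter were IL-3-starved overnight, treated with compounds plus TPO (26 pM final, its EC50) for 24 hrs at 37 C, then read by luminescence.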
# [11] = biological target: Pyruvate kinase (Leishmania mexicana) (UniProt Q27686); experiment: qHTS Validation Assay for Inhibitors of Leishmania Mexicana Pyruvate Kinase (AID 945)
# Chain of Pyruvate kinase (Leishmania mexicana) (Q27686 2-499 E452W): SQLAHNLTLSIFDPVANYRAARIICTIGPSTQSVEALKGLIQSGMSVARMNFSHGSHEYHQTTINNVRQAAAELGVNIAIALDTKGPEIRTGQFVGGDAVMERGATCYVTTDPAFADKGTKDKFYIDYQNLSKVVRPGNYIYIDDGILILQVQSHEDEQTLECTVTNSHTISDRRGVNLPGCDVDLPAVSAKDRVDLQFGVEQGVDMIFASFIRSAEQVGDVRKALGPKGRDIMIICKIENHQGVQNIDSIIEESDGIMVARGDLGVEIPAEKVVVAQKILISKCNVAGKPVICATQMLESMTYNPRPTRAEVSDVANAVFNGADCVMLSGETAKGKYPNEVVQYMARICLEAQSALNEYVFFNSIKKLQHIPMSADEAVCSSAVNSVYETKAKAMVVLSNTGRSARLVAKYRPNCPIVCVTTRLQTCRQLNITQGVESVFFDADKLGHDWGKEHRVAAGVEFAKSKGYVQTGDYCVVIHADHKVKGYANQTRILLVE
# Method in brief: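 Eight-point qHTS titrations; enzyme 0.2 nM LmPYK (E451W mutant); substrates 0.5 mM PEP, 0.1 mM ADP; 7 mM MgCl2; 1 h room temperature; PKLight luminescence normalized to neutral control.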
# [12] = biological target: Pyruvate kinase PKM (Homo sapiens) (UniProt P14618); experiment: qHTS Assay for Activators of Human Muscle Pyruvate Kinase (AID 954; active = well fitted curve in the direction sought with a large enough effect, not every such curve was filed as active)
# Method in brief: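 Enzyme was run at intermediate activity so both inhibitors and activators could be detected. ATP formed from ADP and PEP by 0.1 nM human PKM2 during a 1 h room-temperature incubation was quantified by coupled luciferase luminescence.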
# [13] = biological target: Alpha-galactosidase A (Homo sapiens) (UniProt P06280); experiment: Counterscreen for Glucocerebrosidase Inhibitors: qHTS Assay for Human alpha-Galactosidase at pH 4.5 (AID 992)
# Method in brief: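 Read-out is 4-methylumbelliferone fluorescence (365 nm excitation, 440 nm emission) after a pH 10 NaOH/glycine stop. Reactions held 2 nM enzyme and 80 uM substrate at pH 4.5 for 20 min at room temperature.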
# [14] = biological target: alpha-glucosidase (Oryza sativa, rice) (UniProt Q653V4); experiment: Counterscreen for Glucocerebrosidase Inhibitors: qHTS Assay for Rice alpha-Glucosidase at pH 5.0 (AID 997)
# Method in brief: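 Rice alpha-glucosidase (4 nM final) with 400 uM 4-methylumbelliferyl-alpha-D-glucopyranoside in citrate buffer pH 5.0, 20 min at room temperature, stopped at pH 10; fluorescence 365/440 nm, compounds 0.7 nM–77 uM, AC50 from Hill fits.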
# [15] = biological target: ATP-dependent 6-phosphofructokinase (Trypanosoma brucei brucei) (UniProt O15648); experiment: qHTS Assay to Find Inhibitors of T. brucei phosphofructokinase: hit validation (AID 492961);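 note: luminescence reports ADP formed as PFK phosphorylates fructose-6-phosphate with ATP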
# Chain of ATP-dependent 6-phosphofructokinase (Trypanosoma brucei brucei) (O15648 whole entry, looked up): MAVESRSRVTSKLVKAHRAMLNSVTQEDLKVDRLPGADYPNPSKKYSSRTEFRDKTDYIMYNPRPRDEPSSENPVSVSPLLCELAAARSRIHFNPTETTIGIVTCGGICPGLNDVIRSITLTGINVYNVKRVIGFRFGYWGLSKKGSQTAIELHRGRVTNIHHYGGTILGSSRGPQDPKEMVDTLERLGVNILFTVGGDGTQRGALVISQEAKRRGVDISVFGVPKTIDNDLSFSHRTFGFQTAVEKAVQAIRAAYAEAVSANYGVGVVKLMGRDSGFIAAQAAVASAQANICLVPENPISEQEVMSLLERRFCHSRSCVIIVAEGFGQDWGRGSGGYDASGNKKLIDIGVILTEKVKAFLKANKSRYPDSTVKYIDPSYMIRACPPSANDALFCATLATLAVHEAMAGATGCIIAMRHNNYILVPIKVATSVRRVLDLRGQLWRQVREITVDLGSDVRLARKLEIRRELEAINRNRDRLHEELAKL
# Method in brief: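 Measures ADP output of PFK (1.25 nM) at 0.1 mM ATP, 0.5 mM F6P, pH 8.0 TEA buffer with 5 mM MgCl2. No-enzyme wells define full inhibition; uninhibited enzyme wells define zero.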
# [16] = biological target: Ubiquitin carboxyl-terminal hydrolase 1 (Homo sapiens) (UniProt O94782); experiment: Inhibitors of USP1/UAF1: Pilot qHTS (AID 504865);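 note: rhodamine fluorescence freed from ubiquitin-rhodamine substrate followed over time; top concentration of the series differs between compounds; nearly all actives have a fitted effect of over 35% in size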
# Chain of Ubiquitin carboxyl-terminal hydrolase 1 (Homo sapiens) (O94782 whole entry, looked up): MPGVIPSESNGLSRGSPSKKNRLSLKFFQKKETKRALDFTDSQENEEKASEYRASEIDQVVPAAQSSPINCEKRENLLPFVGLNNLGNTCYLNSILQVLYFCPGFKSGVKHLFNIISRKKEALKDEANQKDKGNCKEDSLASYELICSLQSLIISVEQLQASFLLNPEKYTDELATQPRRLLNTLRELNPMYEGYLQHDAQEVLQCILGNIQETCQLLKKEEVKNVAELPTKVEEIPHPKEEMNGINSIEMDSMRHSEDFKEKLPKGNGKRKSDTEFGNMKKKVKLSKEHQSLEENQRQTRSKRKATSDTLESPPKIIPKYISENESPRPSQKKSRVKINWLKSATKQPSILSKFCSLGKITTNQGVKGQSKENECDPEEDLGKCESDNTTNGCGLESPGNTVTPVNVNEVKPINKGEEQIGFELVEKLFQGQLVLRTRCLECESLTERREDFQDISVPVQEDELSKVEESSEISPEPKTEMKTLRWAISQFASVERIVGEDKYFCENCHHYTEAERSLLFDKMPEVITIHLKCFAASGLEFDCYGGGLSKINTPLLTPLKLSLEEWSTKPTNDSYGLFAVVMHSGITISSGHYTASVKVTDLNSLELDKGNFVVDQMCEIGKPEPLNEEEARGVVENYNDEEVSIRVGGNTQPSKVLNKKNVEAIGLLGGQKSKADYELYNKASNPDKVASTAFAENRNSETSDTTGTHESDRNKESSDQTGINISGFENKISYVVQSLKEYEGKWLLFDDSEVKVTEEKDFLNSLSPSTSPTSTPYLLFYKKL
# Method in brief: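 Deubiquitinase activity followed as kinetic rhodamine fluorescence release from 150 nM Ub-Rho. 1 nM USP1/UAF1 with compound, after 15 min room-temperature preincubation, in HEPES pH 7.8 buffer containing TCEP, EDTA, BSA and Tween-20.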
# [17] = biological target: Luciferin 4-monooxygenase (Photinus pyralis) (UniProt P08659); experiment: Biochemical firefly luciferase enzyme assay for NPC (AID 624030);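 note: purified P. pyralis luciferase at 10 nM with luciferin and ATP substrate; nearly all actives have a fitted effect of over 70% in size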
# Chain of Luciferin 4-monooxygenase (Photinus pyralis) (P08659 whole entry, looked up): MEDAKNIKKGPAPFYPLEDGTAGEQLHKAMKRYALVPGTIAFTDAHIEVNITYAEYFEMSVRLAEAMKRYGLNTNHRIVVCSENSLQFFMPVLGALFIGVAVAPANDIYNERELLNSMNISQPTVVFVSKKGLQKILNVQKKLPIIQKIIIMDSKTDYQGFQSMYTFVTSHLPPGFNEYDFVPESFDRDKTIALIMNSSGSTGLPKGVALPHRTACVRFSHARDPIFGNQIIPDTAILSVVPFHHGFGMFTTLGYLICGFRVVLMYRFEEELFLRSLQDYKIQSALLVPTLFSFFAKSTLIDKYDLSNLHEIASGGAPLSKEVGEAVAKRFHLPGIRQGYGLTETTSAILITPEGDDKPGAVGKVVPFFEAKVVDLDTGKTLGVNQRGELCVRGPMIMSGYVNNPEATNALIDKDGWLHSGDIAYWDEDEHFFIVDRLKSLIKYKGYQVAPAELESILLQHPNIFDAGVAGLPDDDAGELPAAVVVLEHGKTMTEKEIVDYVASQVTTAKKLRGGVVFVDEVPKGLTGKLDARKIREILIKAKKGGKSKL
# Method in brief: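 Direct inhibition of firefly luciferase enzyme (10 nM final, 50 mM Tris Acetate) assessed by luminescence within 5 minutes. Percent activity scaled between DMSO and PTC124 positive control, with concentration-effect curves classified by fit quality and response.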
# [18] = S16 Schwann cell PMP22 intronic element firefly luciferase assay (AID 624032); note: potency is the fitted concentration of half-maximal effect; nearly all actives have a fitted effect of over 30% in size
# Method in brief: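 Luciferase reporter of PMP22 intronic-element expression in stably transfected S16 rat Schwann cells, read by ONE-Glo luminescence after 24 h compound exposure at 37 C. Activity scaled between DMSO (0%) and positive-control PTC124; concentration-effect curves quality-classified.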
# [19] = qHTS profiling for inhibitors of Plasmodium falciparum proliferation (AID 504749); note: nearly all actives have a fitted effect of over 60% in size; note: potency is the fitted concentration of half-maximal effect; details: P. falciparum in erythrocytes, SYBR Green DNA, 72 h; at 28.7 µM (top of the series); parasite line B
# Method in brief: (§1)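 Three-day growth assay of blood-stage parasites in erythrocytes (0.3% parasitemia, 2.5% hematocrit) at 37 C, 5% CO2, quantified by SYBR Green DNA staining after overnight detergent lysis.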
# AS120 = experiment: as above; details: P. falciparum in erythrocytes, SYBR Green DNA, 72 h; series mostly up to 28.7 µM
# Method in brief: as §1
# ATS95 = experiment: as above; details: P. falciparum in erythrocytes, SYBR Green DNA, 72 h; series mostly up to 28.7 µM
# Method in brief: as §1
# CP185 = experiment: as above; details: P. falciparum in erythrocytes, SYBR Green DNA, 72 h; series mostly up to 28.7 µM
# Method in brief: as §1
# CP192 = experiment: as above; details: P. falciparum in erythrocytes, SYBR Green DNA, 72 h; series mostly up to 28.7 µM
# Method in brief: as §1
# CP201 = experiment: as above; details: P. falciparum in erythrocytes, SYBR Green DNA, 72 h; series mostly up to 28.7 µM
# Method in brief: as §1
# CP203 = experiment: as above; details: P. falciparum in erythrocytes, SYBR Green DNA, 72 h; series mostly up to 28.7 µM
# Method in brief: as §1
# CP211 = experiment: as above; details: P. falciparum in erythrocytes, SYBR Green DNA, 72 h; series mostly up to 28.7 µM
# Method in brief: as §1
# CP238 = experiment: as above; details: P. falciparum in erythrocytes, SYBR Green DNA, 72 h; series mostly up to 28.7 µM
# Method in brief: as §1
# CP247 = experiment: as above; details: P. falciparum in erythrocytes, SYBR Green DNA, 72 h; series mostly up to 28.7 µM
# Method in brief: as §1
smiles,measurement,setting,value
C=C1C(=O)O[C@@H]2[C@@H]1CC/C(C)=C\CC[C@@]1(C)O[C@H]21,Potency,[1],inactive and 12.6 µM (active)
same,"activity change, negative = inhibition",[2],-121% (active)
same,Potency,[3],> 46 µM (inactive) and > 20.6 µM (inactive)
same,Potency,[4],> 46 µM (inactive) and > 20.6 µM (inactive)
same,Potency,[5],inactive
same,Potency,[6],inactive
same,outcome,[7],inactive
same,Potency,[8],inactive
same,Potency,[9],inactive
same,Potency,[10],10 µM (active)
same,Potency,[11],inactive
same,outcome,[12],inactive
same,outcome,[13],inactive
same,outcome,[14],inactive
same,Potency,[15],inactive
same,Potency,[16],inactive
same,Potency,[17],inactive
same,Potency,[18],32.2 µM (active)
same,"activity, negative = inhibition",[19],-27.2% (inactive)
same,Potency,AS120,inactive
same,Potency,ATS95,inactive
same,Potency,CP185,inactive
same,Potency,CP192,inactive
same,Potency,CP201,inactive
same,Potency,CP203,inactive
same,Potency,CP211,inactive
same,Potency,CP238,inactive
same,Potency,CP247,5.01 µM (active)
